Results: PubChem BioAssay AID1159580 (chemical genetic matrix, 2015)
About 2,000 (36%) of roughly 5,500 compounds were called active. About 18% were inconclusive and are not listed. No stated cut-off is given here; in the data, active means normalized growth mostly below about 0.91 (no sharp cut-off); inconclusive means no clear call, values can overlap the other calls; inactive means mostly above about 0.92. The list shows a part of the results.

Test: chemical genetic growth profiling, strain panel (AID 1159580);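 further: tested at 20 µM; growth read once vehicle control cultures reached saturation at 30 °C; 1 = growth at the plate median or of vehicle wells; lower values mean less growth of the strain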
Details: S. cerevisiae deletion strains, growth OD
[1] = locus YAL040C, strain CLN3, active compounds read low
[2] = locus YCL061C, strain MRC1 (second series), active compounds read low
[3] = locus YDR363W, strain ESC2, active compounds read low
[4] = locus YER002W, strain NOP16, active compounds read low
[5] = locus YNL175C, strain NOP13, active compounds read low
[6] = locus YNL197C, strain WHI3, active compounds read low
[7] = locus YNL224C, strain SQS1, active compounds read low
[8] = locus YOR083W, strain WHI5 (second series), active compounds read low
[9] = locus YPL241C, strain CIN2, active compounds read low

Measured: normalized growth

C[C@@]1(C2CCCC2)Cc2cc(OCC(=O)O)c(Cl)c(Cl)c2C1=O
inactive: [1] 1 | [2] 1.01 | [3] 1.01 | [4] 1 | locus YMR307W, strain GAS1, active compounds read low 1.01 | locus YNL128W, strain TEP1, active compounds read low 1 | [5] 1 | [6] 1 | [7] 1 | locus YNL322C, strain KRE1, active compounds read low 1 | [8] 1.01 | locus YPL055C, strain LGE1, active compounds read low 1.01 | [9] 1.01

CCCC[C@@]1(C2CCCC2)Cc2cc(OCC(=O)O)c(Cl)c(Cl)c2C1=O
inactive: locus YAL013W, strain DEP1, active compounds read low 1.02 | [1] 1 | [2] 1 | [3] 0.989 | [4] 1.05 | locus YGR078C, strain PAC10, active compounds read low 1.02 | locus YGR229C, strain SMI1, active compounds read low 1.03 | locus YMR263W, strain SAP30, active compounds read low 1 | locus YNL153C, strain GIM3, active compounds read low 1.01 | [5] 0.986 | [6] 0.959 | [7] 0.989 | [8] 1 | [9] 1
